POLI inh – blocks human DNA polymerase iota activity. Pol iota fluorescent replication assay, 10 min. 390,000 tested, 1% active. Q9UNA4. AID 588590. Potency, µM (titrated, usually from 115 µM), inactives show top-dose activity, negative = inhibition, hits mostly inhibitors
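Pol iota at 10 nM preincubated 15 min with compounds at room temperature; reaction started with fluorescent substrate, 50 nM final. Fluorescence read kinetically at 0 and 10 min; buffer-only wells as negative control.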
WRN inhibitor – inhibitors of human WRN helicase. WRN helicase unwinding, fluorescent forked duplex, kinetic. AID 651768. Q14191. Potency, µM (top dose mostly 114 µM), for inactives: at the top dose activity change, negative = inhibition, usual class: inhibitors. 360,000 tested, 0.46% active; note: % is set by controls: 0 for no effect and ±100 for the full control effect; nearly all actives have a fitted effect of over 55% in size
Target sequence (Q14191 whole entry, looked up): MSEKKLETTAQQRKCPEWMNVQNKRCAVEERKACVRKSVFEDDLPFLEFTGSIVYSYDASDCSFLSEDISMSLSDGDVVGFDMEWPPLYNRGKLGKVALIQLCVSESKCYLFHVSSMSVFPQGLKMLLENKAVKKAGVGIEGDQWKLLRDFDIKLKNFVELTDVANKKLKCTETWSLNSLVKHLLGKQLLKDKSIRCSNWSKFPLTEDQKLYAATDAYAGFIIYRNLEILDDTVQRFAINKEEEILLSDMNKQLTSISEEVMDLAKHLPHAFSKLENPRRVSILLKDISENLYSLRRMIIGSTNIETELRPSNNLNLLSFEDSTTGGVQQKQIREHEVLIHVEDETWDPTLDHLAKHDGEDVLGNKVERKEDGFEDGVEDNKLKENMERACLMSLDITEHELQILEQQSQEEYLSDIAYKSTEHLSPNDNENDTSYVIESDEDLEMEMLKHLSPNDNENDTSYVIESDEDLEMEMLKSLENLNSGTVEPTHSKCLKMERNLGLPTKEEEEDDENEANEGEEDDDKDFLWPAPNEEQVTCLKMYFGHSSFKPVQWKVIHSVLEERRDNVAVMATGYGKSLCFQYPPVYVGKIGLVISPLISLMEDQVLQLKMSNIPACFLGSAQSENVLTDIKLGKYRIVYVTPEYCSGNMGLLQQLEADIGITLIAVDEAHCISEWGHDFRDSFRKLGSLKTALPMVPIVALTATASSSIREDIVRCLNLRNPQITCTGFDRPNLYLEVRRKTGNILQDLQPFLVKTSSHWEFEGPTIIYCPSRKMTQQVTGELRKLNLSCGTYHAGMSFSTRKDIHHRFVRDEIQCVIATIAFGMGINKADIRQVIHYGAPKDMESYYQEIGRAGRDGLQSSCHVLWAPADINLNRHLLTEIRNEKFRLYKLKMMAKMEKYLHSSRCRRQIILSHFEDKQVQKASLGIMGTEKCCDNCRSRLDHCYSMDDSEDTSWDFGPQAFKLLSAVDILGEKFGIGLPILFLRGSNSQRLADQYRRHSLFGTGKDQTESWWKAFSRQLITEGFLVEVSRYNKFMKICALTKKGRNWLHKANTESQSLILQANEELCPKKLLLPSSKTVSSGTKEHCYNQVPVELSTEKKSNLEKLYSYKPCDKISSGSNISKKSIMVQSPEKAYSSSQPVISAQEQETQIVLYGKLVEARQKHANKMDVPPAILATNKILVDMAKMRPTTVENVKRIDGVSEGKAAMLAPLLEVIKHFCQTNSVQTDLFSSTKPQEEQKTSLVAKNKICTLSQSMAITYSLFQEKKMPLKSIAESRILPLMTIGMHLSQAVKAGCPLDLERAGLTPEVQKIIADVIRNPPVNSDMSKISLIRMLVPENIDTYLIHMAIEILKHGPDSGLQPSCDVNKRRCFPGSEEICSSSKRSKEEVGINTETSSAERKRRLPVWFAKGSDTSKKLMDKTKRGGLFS
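Kinetic red-fluorescence monitoring (525/598 nm) tracks WRN helicase activity after 100 nM fluorophore-quencher forked duplex and 2 mM ATP are added to 20 nM enzyme pretreated 15 min at room temperature with compound.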
Pol kappa inh – inhibitors of human DNA polymerase kappa. Potency, µM (titrated, usually from 107 µM), without a hit: top-dose activity, negative = inhibition, most hits filed as inhibitors. purified Pol kappa, fluorescent DNA synthesis assay, 10 min. Q9UBT6. 400,000 tested, 0.53% active; note: % is set by controls: 0 for no effect and ±100 for the full control effect
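Inhibition of 10 nM Pol kappa is measured by a fluorescent read-out at 0 and 10 min following addition of 50 nM substrate (final), with a 15-min room-temperature compound preincubation.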
POLB inh – blocks human DNA polymerase beta activity; P06746; Potency, µM (doses to about 114 µM), for inactives: at the top dose activity change, negative = inhibition, usual class: inhibitors; 340,000 tested, 1.3% active; Pol beta primer extension/strand displacement, fluorescence kinetic; note: % is set by controls: 0 for no effect and ±100 for the full control effect
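Values derive from four-parameter Hill fits of normalized kinetic data: reads at 0 and 10 min following addition of 50 nM substrate to 10 nM Pol beta preincubated 15 min with compound.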
FEN1 inhibitor – human FEN1 inhibition. 390,000 tested, 0.35% active. Potency, µM (top dose mostly 114 µM), for inactives: top-dose activity change, negative = inhibition, usual class: inhibitors. P39748. AID 588795. Recombinant FEN1 flap cleavage, fluorescence, 15 min; note: % is set by controls: 0 for no effect and ±100 for the full control effect; nearly all actives have a fitted effect of over 65% in size
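Quantitative HTS format: each compound was titrated, incubated with 10 nM nuclease for 15 min at room temperature, then challenged with flap substrate at 50 nM final. Signal change over 15 min gave concentration–effect curves.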
Pol eta inh – DNA polymerase eta (human) inhibition. Q9Y253. recombinant Pol eta, fluorescent DNA replication assay. Potency, µM (titrated, usually from 114 µM), without a hit: at the top dose activity change, negative = inhibition, hits mostly inhibitors. 390,000 tested, 1.2% active; note: % is set by controls: 0 for no effect and ±100 for the full control effect
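Pol eta at 10 nM preincubated with compounds 15 min at room temperature; reaction started with fluorescent substrate (50 nM final) and read kinetically at 0 and 10 min.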
Numbers without * were called inactive; ? = inconclusive; · = no result shown; ! = not confirmed by another sample; [ ] = dose if it differs, or a comment. The list is not random: actives were taken first. Their share in the collection is about 2.4%. Calls come from the whole dose curve; as a rule, active = well fitted curve in the direction sought with a large enough effect; inconclusive = small, poorly fitted or top-dose-only effect, or another doubt; inactive = no such curve, though single readings can be large; an effect the other way counts as inactive or inconclusive. Potency is the fitted concentration of half-maximal effect.

SMILES	POLI inh	WRN inhibitor	Pol kappa inh	POLB inh	FEN1 inhibitor	Pol eta inh
O=C(O)/C=C/c1ccc(S(=O)(=O)Nc2cccnc2)cc1	141.7%	-31.7%	-6.2%	2.9%	-2.9%	2.0%
COc1ccc2c(COC(=O)c3ccc(C)c(S(=O)(=O)N4CCOCC4)c3)cc(=O)oc2c1	?	-21.7%	-8.4%	·	-0.9%	14.1µM*
CCn1cc(C(=O)O)c(=O)c2cc(F)c(N3CCN(C(=S)Nc4ccccc4OC)CC3)cc21	-8.5%	5.4%	4.7%	0.0%	-28.3%	9.7%
Cc1nn(-c2ccccc2)c2sc(C(=O)Nc3cccc(Br)c3)cc12	-10.5%	·	8.9%	?	-4.4%	-18.4%
O=C(O)CN(CC(=O)O)Cc1cc2c(-c3ccccc3C(=O)O)c3cc(CN(CC(=O)O)CC(=O)O)c(=O)cc-3oc2cc1O	·	·	7.08µM*	·	·	·
COCCN=c1scc(-c2cccs2)n1/N=C/c1ccc(O)c(O)c1O	?	-35.5%[57.1 µM]	?	4.47µM*	?	?
Cc1ccccc1-c1cc(C(=O)N2CCCC2)c2ccccc2n1	25.1µM*	-21.9%	?	?	1.1%	?
COc1ccc(/C=N/c2nc3ccccc3n2C)cc1OC	19.0%	-0.9%	1.4%	79.4µM*	-15.8%	-13.1%
CC(=O)OCC(NC(=O)C1CCCN1C(=O)OC(C)(C)C)C1OC(n2cc(F)c(=O)[nH]c2=O)C(OC(C)=O)C1OC(C)=O (stereo not given)	0.7%	·	-6.5%	·	-0.6%	·
Cc1ccc(Nc2sc(C(=O)c3ccccc3)c(N)c2S(=O)(=O)c2ccccc2)c(C)c1	10.9%	·	-7.7%	22.8%	4.3%	-13.6%
CN1/C(=C\C=O)C(C)(C)c2ccccc21	60.8%	0.5%	-1.9%	4.6%	-3.2%	-4.3%
COC(=O)c1ccc2c(=O)n(CCc3ccc(S(N)(=O)=O)cc3)c(SCC(=O)C(C)(C)C)nc2c1	14.6%	·	-8.8%[60.1 µM]	2.0%	21.2%	-7.3%
COc1ccc(CCNC(=O)c2cc3c(=O)n4ccccc4nc3n(CCCN3CCOCC3)c2=N)cc1OC	?	6.8%	-15.0%	35.5µM*	-10.9%	-23.8%
COc1ccccc1NC(=O)C1=C(C)Nc2nc(SCc3ccccc3)nn2C1c1cccnc1 (stereo not given)	-9.7%	·	-10.0%	?	-8.6%	3.9%
COc1ccc2ccccc2c1C(O)c1nccn1C (stereo not given)	25.1µM*	-22.3%	-26.5%	-14.0%	?	-8.8%
NNC(=O)c1cc(O)c(O)c(O)c1	?	-15.5%[57.1 µM]	56.2µM*	3.16µM*	22.4µM*	-0.6%
COc1ccccc1CNC(=O)C1CCN(S(=O)(=O)c2c(C)noc2/C=C/c2cccs2)CC1	89.1µM*	·	?	0.7%	89.1µM*	0.0%
CC[C@@H]1CN2CCc3cc(OC)c(OC)cc3[C@@H]2C[C@@H]1C[C@H]1NCCc2cc(OC)c(OC)cc21	·	·	-5.9%[19.4 µM]	·	·	·
COc1ccc(-c2cc3c(=O)n(CC(=O)Nc4cc(C)ccc4C)ccn3n2)cc1	11.3%	·	-7.4%[60.1 µM]	44.7µM*	9.1%	·
O=C(CN1C(=O)c2ccccc2C1=O)Nc1sc2c(c1C(=O)NCc1ccco1)CCCC2	?	-8.8%	-28.6%	1.4%	2.6%	?
O=C(O)c1ccccc1-c1c2ccc(=O)cc-2oc2cc(O)ccc12	·	·	26.7µM*	·	·	·
O=C1N=c2ccccc2=C1c1sc(=O)[nH]c1O	-13.3%	-8.0%	-25.4%	5.7%	-1.7%	-4.1%
O=C(CSc1nnc(-c2ccccc2)c(-c2ccccc2)n1)NCc1ccco1	10.1%	-22.8%	-11.3%	2.9%	-9.5%	-2.2%
COc1cccc(-c2nc(SCc3ccc(C)cc3)n3[nH]c(=O)cc3n2)c1	89.1µM*	·	-15.8%	?	-5.5%	-7.7%
COc1cccc(/C=N/NC(=O)c2cc(-c3cccn3C)n[nH]2)c1	?	1.3%	?	35.5µM*	3.7%	?
SMILES	POLI inh	WRN inhibitor	Pol kappa inh	POLB inh	FEN1 inhibitor	Pol eta inh
COCCn1c(=O)c(-c2cc(F)cc(F)c2)nc2cnc(Oc3cccc(Cl)c3)nc21	·	·	-15.8%[60.1 µM]	·	·	·
CCc1ccc(NC(=O)c2nc(SCc3ccccc3F)ncc2Cl)cc1	24.4%	·	5.0%	·	7.3%	·
CC(C)(C)c1ccccc1OCCCCCNCCO	70.8µM*	-16.0%[11.6 µM]	4.9%	-10.1%	-14.5%	-3.8%
CC(=O)Nc1cccc(-c2cc(C)c3cc4c(cc3n2)OCO4)c1	?	-23.4%	-20.4%	39.8µM*	?	7.5%
C=CCn1c(NC(=O)c2ccccc2Cl)c(C#N)c2nc3ccccc3nc21	?	-10.7%[11.6 µM]	-23.1%	-2.1%	?	31.6µM*
C/C(CC(=O)Nc1ccc2ccccc2c1)=N\NC(=O)c1ccc(O)c(O)c1	?	-9.4%[11.6 µM]	79.4µM*	3.55µM*	0.7%	?
CCOC(=O)c1cnn(-c2nc(SC)nc3sc4c(c23)CCC4)c1N	?	-7.6%	-15.1%	10µM*	-3.3%	?
Cc1ccc(-n2c3nc(=O)[nH]c(=O)c-3cc3cc([N+](=O)[O-])ccc32)cc1	?	?	-3.9%	48.6%	-7.1%	44.7µM*
CCc1ccc(Cn2c(CNS(=O)(=O)c3ccc(Cl)s3)nc3cccnc32)cc1	5.7%	·	-5.3%[60.1 µM]	28.5%	-17.5%	-17.2%
CC(=O)N1c2ccc(S(=O)(=O)NCCC(=O)Nc3ccc(Br)c(C)c3)cc2CC1C (stereo not given)	25.4%	·	0.3%	7.2%	9.0%	-16.4%
Oc1ccc(N=Cc2ccc(OCc3ccccc3)cc2)cc1	?	-18.7%	-22.0%	1.8%	?	22.4µM*
O=C(O)CCC(=O)Nc1sc2c(c1C(=O)Nc1ccccc1)CCCCC2	30.4%	-34.3%	-26.8%	?	-12.8%	89.1µM*!
COC(=O)CCCC1=CC2=CC(=O)C(C)(OC(=O)c3cccs3)C(=O)C2=CN1c1ccc(OC)cc1 (stereo not given)	61.4%	-7.5%	-23.1%	-0.4%	-8.9%	-10.1%
O=[N+]([O-])c1ccc(O/N=[N+](\[O-])N2CCCCC2)c([N+](=O)[O-])c1	34.9%	·	-21.8%	·	-0.2%	·
O=c1[nH][nH]c2c(N=Cc3ccccc3O)ccc(F)c12	0.891µM*	14.1µM*	3.98µM*	7.08µM*	17.8µM*	3.16µM*
CCc1noc(-c2ccc(N3CCC(C)CC3)c([N+](=O)[O-])c2)n1	-6.0%	·	-16.2%	-1.6%	6.0%	-5.9%
CC(=O)Nc1ccc(NC2=CC(=O)c3ccccc3C2=O)cc1	57.5%	-10.3%	-9.7%	-15.2%	-8.7%	?
C=Cc1ccc(S(=O)(=O)O)cc1	·	·	-2.7%[19.4 µM]	·	·	·
OC[C@H]1O[C@@H](n2cnc3c(N[C@H]4C[C@H]5CC[C@@H]4C5)ncnc32)[C@H](O)[C@@H]1O	·	·	4.0%[19.4 µM]	·	·	·
